Laboratory results taken from PubChem BioAssay AID743187 (National Center for Advancing Translational Sciences (NCATS), 2013).
This is one part of the list. A call without a number means that no potency is given here. Records with an inconclusive call do not appear. Active and inactive are the calls of the source. The call rests on the fitted dose curve; in most records, active means well fitted inhibition curve with a large enough effect; inconclusive means small, poorly fitted or top-dose-only effect; inactive means no such curve, though single readings can be large or run the other way.

Molecular target: Peroxisomal multifunctional enzyme type 2 (Homo sapiens) (UniProt P51659)
Sequence (P51659 whole entry, looked up): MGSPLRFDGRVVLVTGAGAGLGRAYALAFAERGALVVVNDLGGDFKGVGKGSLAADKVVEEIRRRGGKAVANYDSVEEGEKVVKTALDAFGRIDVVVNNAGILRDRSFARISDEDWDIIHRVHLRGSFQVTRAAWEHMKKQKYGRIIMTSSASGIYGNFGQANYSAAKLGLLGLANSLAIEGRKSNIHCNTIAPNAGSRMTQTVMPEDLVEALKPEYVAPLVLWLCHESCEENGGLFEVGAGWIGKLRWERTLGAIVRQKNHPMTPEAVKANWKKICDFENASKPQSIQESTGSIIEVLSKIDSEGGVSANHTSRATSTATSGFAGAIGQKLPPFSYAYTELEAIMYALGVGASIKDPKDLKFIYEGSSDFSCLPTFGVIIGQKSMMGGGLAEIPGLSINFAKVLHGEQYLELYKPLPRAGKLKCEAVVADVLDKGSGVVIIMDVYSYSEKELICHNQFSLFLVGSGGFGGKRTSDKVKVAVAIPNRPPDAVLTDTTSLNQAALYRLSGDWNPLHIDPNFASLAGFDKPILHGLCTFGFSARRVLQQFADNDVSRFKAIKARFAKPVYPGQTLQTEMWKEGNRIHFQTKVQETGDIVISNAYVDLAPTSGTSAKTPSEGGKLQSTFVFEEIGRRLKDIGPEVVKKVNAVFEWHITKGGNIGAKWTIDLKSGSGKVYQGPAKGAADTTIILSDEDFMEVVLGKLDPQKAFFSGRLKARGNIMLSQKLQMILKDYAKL
Test: Extended Characterization of HPGD Inhibitors: Counterscreen Against HSD17b4
Conditions: purified HSD17B4, estradiol/NAD+, NADH fluorescence; series mostly up to 57.1 µM
Description: The central role of HPGD is to inactivate prostaglandins such as prostaglandin E2 (PGE2) or prostaglandin D2 (PGD2). These prostaglandins are involved in a number of processes, including inflammation, differentiation, and cellular signaling, which makes HPGD an important target for pharmacological intervention. The […] enzyme 17b-hydroxysteroid dehydrogenase […] (HSD17b4 catalyzes the NAD+-dependent oxidation of a variety of substrates including acyl-CoAs, androgens and neurosteroids, as well as bile acids. HSD17b4 activity was screened by utilizing an electron donor (estradiol) and NAD+ as an electron acceptor/cofactor. An increase in the fluorescence intensity due to conversion of NAD+ to NADH was used to measure the enzyme activity.. NIH Chemical Genomics Center [NCGC] NIH Molecular Libraries Probe Centers Network [MLPCN] MLPCN Grant: MH084681 Assay Submitter (PI): Structural Genomics Consortium
3 uL of enzyme (final concentration 100 nM) or buffer were dispensed into a 1,536-well solid-bottom black plate (Greiner Bio One, Monroe, NC) followed by pin-tool transfer (23 nL) of compound (final concentration range 324 pM to 57.2 uM) and control (CID-24867619, final concentration range 5.23 nM to 11.4 uM). Samples were incubated (RT, protected from light) for 15 minutes followed by a 1 uL substrate addition of NAD+ and Estradiol (final concentrations of 1 mM and 50 uM, respectively, in 15% DMSO). Plates were centrifuged at 1,000 rpm for 15 seconds, then read immediately on a ViewLux High-throughput CCD imager (Perkin-Elmer) equipped with standard UV fluorescence optics (340 nm excitation, 450 nm emission), incubated for 1 hour (RT, protected from light) followed by a second read. Data were normalized ([…]) against no-enzyme (positive) and enzyme-containing (neutral) wells.

Structure (SMILES) | Potency
COc1cccc(NC(=S)N2CCN(c3ccc(Cl)cc3Cl)CC2)n1 | inactive
COc1ccnc(NC(=S)N2CCN(c3ncc(C(F)(F)F)cc3Cl)CC2)c1 | inactive
FC(F)(F)c1cccc(N2CCN(C(=S)Nc3ccncc3)CC2)c1 | inactive
Cc1cc(-c2nnc3n2CCCCC3)c(C)n1-c1cccc(Cl)c1 | inactive
Cc1cc(C)nc(NC(=S)N2CCN(c3ccc(Cl)cc3C(F)(F)F)CC2)c1 | 24.1 µM (active)
Cc1cc(C)nc(NC(=S)N2CCN(c3cccc(C#N)c3)CC2)c1 | inactive
COc1cccc(NC(=S)N2CCN(c3ccccc3C(F)(F)F)CC2)n1 | inactive
Cc1cc(C)nc(NC(=S)N2CCN(c3ccc4nonc4c3)CC2)c1 | inactive
